The nature of assay [1]: qHTS assay to test for compound auto fluorescence at 535 nm (green) in HEK293 cells (AID 720680). For orientation: qHTS replaces the single test concentration by a dilution series.
A short description of assay [2]: qHTS assay to test for compound auto fluorescence at 535 nm (green) in HEK293 cell free culture (AID 720682). An outline of the steps:
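Fluorescein serves as the green reference fluorophore; each compound's intrinsic emission at 535 nm (excitation 485 nm) is reported as an equivalent amount of that dye, measured in serum-containing DMEM without cells.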

The nature of assay [3]: qHTS assay to test for compound auto fluorescence at 590 nm (red) in HEK293 cell free culture (AID 720683). An outline of the steps: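 Cell-free wells of DMEM with 10% FBS received compound, and intrinsic fluorescence was read at excitation/emission 540/590 nm. Values expressed as equivalence to Rose Bengal sodium.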
Assay [4] is described as follows: qHTS assay to test for compound auto fluorescence at 590 nm (red) in HepG2 cell free culture (AID 720684). The method in brief:
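Compounds are added to culture medium (MEM, 10% FBS) lacking cells, then fluorescence is read at excitation 540 nm, emission 590 nm, with Rose Bengal sodium as the equivalency standard.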

A short description of assay [5]: qHTS assay to test for compound auto fluorescence at 460 nm (blue) in HepG2 cell free culture (AID 720685). An outline of the steps:
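Compound (23 nL) or DMSO pinned into cell-free MEM with 10% FBS; blue fluorescence read at 405/460 nm excitation/emission, expressed as auto-fluorescence equivalency to triamterene.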

Assay [6] can be described thus: qHTS assay to test for compound auto fluorescence at 535 nm (green) in HepG2 cell free culture (AID 720686).
The nature of assay [7]: qHTS assay to test for compound auto fluorescence at 460 nm (blue) in HepG2 cells (AID 720687). An outline of the steps:
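HepG2 cells in MEM with 10% FBS, attached overnight at 37 C, were exposed to compound or DMSO for 1 hr at 37 C, 5% CO2. Blue fluorescence was read at 405/460 nm, with triamterene as reference fluorophore.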

A short description of assay [8]: qHTS assay to identify small molecule antagonists of the glucocorticoid receptor (GR) signaling pathway - cell viability counter screen (AID 720693). Note: nearly all actives have a fitted effect of over 55% in size.
A short description of assay [9]: qHTS assay for identifying genotoxic compounds that show differential cytotoxicity against isogenic chicken DT40 cell lines with known DNA damage response pathways - wild type cell line (AID 743012). Note: nearly all actives have a fitted effect of over 60% in size. Note: potency is the fitted concentration of half-maximal effect. The method in brief:
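Wild type DT40, 300 cells/well, ~0.5 h settle at 37 C/5% CO2; compounds in DMSO added by pintool; 40 h at 37 C/5% CO2; CellTiter-Glo, 30 min RT; luminescence.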

Assay [10] is described as follows: qHTS assay for identifying genotoxic compounds that show differential cytotoxicity against isogenic chicken DT40 cell lines with known DNA damage response pathways - Rev3 mutant cell line (AID 743014). Note: nearly all actives have a fitted effect of over 55% in size. Note: potency is the fitted concentration of half-maximal effect.
The nature of assay [11]: qHTS assay for identifying genotoxic compounds that show differential cytotoxicity against isogenic chicken DT40 cell lines with known DNA damage response pathways - Rad54/Ku70 mutant cell line (AID 743015). Note: nearly all actives have a fitted effect of over 60% in size. Note: potency is the fitted concentration of half-maximal effect.
Assay [12] in a line: qHTS assay to identify small molecule antagonists of the androgen receptor (AR) signaling pathway - cell viability counter screen (AID 743033; note: nearly all actives have a fitted effect of over 45% in size).
Assay [13] in a line: qHTS assay to identify small molecule antagonists of the androgen receptor (AR) signaling pathway using the MDA cell line - cell viability counter screen (AID 743041; note: nearly all actives have a fitted effect of over 45% in size). An outline of the steps:
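Same-well cytotoxicity was assessed by CellTiter-Fluor in MDA-kb2 AR-luc cells after 16 h of compound treatment under R1881 agonism.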

For assay [14], the target named is Glucocorticoid receptor (Homo sapiens) (UniProt P04150). Description: qHTS assay to identify small molecule agonists of the glucocorticoid receptor (GR) signaling pathway (AID 720691; active = well fitted activation curve with a large enough effect in the signal ratio in the repeat runs, not every such curve was filed as active; the % refers to the signal ratio). An outline of the steps: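 Fluorescence intensity from LiveBLAzer B/G FRET substrate (2 h, room temperature) reports beta-lactamase expression driven by the glucocorticoid response element in GR-bla HeLa cells after 18 h compound exposure at 37 C.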

Assay [15] shares this target. Description: qHTS assay to identify small molecule antagonists of the glucocorticoid receptor (GR) signaling pathway (AID 720692; active = well fitted inhibition curve with a large enough effect in the signal ratio in the repeat runs, not every such curve was filed as active; the % refers to the signal ratio; note: potency is the fitted concentration of half-maximal effect). The method in brief: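 HeLa GR-bla cells; cmpd + dex 5 nM final, 18 h 37 C; LiveBLAzer B/G FRET substrate 2 h RT; fluorescence intensity read. Antagonist mode, qHTS.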
Assay [16] addresses Androgen receptor (Homo sapiens) (UniProt P10275). Description: qHTS assay to identify small molecule antagonists of the androgen receptor (AR) signaling pathway (AID 743035; active = well fitted inhibition curve with a large enough effect in the signal ratio in the repeat runs, not every such curve was filed as active; the % refers to the signal ratio; note: potency is the fitted concentration of half-maximal effect). The method in brief: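 Fluorescence from a beta-lactamase FRET substrate (LiveBLAzer B/G, 2 h, room temperature) measured inhibition of R1881-stimulated signaling in GeneBLAzer AR-UAS-bla HEK293 cells exposed to compound for 16 h at 37C.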

Assay [17] has the same target. Nature of the assay: qHTS assay to identify small molecule agonists of the androgen receptor (AR) signaling pathway (AID 743036; active = well fitted activation curve with a large enough effect in the signal ratio in the repeat runs, with a control signal flat, not every such curve was filed as active; the % refers to the signal ratio). The method in brief:
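Fluorescence from a beta-lactamase FRET substrate served as read-out in AR-UAS-bla GripTite HEK293 cells. Cells were treated with DMSO-dissolved compounds for 16 h at 37C, then with LiveBLAzer B/G substrate for 2 h at room temperature.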

For assay [18] the target is unchanged. Description: qHTS assay to identify small molecule agonists of the androgen receptor (AR) signaling pathway using the MDA cell line (AID 743040; note: nearly all actives have a fitted effect of over 20% in size). The method in brief: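 Human breast carcinoma MDA-kb2 reporter cells (MMTV-luc, AR/GR elements) were treated for 16 h at 37C in 0% CO2 following a 5 h settling period. Signal was quantified by ONE-Glo luminescence.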

Assay [19] shares this target. Description: qHTS assay to identify small molecule antagonists of the androgen receptor (AR) signaling pathway using the MDA cell line (AID 743042; note: nearly all actives have a fitted effect of over 55% in size; note: potency is the fitted concentration of half-maximal effect). An outline of the steps: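 MDA-kb2 breast carcinoma cells carrying MMTV-luciferase (AR/GR responsive) were co-treated with compounds and the agonist R1881 for 16 h at 37C. Inhibition read as ONE-Glo luminescence; CellTiter-Fluor fluorescence measured in parallel for cytotoxicity.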

SMILES strings stand for the structures. Values without a mark were called inactive. Results filed as inconclusive are left out. Calls of active or inactive are those of the source. Unless noted, calls come from the whole dose curve; as a rule, active = well fitted curve in the direction sought with a large enough effect in the repeat runs; inconclusive = weak or mixed curves; inactive = no such curve, though single readings can be large; an effect the other way counts as inactive or inconclusive.
% is set by controls: 0 for no effect and ±100 for the full control effect.

Chain of Androgen receptor (Homo sapiens) (P10275 whole entry, looked up): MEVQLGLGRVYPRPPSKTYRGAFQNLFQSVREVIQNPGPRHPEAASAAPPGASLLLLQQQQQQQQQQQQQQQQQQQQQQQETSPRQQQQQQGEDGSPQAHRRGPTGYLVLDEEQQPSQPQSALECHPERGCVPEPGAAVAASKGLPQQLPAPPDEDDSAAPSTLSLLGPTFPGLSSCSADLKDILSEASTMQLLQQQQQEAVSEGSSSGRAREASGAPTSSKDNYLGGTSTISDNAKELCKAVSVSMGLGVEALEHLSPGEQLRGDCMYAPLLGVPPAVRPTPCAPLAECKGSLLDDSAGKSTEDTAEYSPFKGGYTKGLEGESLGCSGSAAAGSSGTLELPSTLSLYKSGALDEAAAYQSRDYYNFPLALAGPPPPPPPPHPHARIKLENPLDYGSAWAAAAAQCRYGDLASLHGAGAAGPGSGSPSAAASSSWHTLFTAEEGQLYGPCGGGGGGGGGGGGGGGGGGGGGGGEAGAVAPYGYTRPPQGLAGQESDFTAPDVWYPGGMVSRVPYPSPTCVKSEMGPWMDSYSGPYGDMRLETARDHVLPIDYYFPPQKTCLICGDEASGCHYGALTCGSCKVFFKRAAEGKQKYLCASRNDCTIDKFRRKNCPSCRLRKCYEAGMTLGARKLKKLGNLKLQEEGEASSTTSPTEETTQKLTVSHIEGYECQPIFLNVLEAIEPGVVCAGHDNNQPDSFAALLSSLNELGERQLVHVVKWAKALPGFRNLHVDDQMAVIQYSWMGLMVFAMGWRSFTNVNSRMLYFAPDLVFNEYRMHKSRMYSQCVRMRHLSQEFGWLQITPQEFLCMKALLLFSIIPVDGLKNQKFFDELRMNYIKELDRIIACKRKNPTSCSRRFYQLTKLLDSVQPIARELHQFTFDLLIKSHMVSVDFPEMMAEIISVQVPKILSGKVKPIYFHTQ
Chain of Glucocorticoid receptor (Homo sapiens) (P04150 whole entry, looked up): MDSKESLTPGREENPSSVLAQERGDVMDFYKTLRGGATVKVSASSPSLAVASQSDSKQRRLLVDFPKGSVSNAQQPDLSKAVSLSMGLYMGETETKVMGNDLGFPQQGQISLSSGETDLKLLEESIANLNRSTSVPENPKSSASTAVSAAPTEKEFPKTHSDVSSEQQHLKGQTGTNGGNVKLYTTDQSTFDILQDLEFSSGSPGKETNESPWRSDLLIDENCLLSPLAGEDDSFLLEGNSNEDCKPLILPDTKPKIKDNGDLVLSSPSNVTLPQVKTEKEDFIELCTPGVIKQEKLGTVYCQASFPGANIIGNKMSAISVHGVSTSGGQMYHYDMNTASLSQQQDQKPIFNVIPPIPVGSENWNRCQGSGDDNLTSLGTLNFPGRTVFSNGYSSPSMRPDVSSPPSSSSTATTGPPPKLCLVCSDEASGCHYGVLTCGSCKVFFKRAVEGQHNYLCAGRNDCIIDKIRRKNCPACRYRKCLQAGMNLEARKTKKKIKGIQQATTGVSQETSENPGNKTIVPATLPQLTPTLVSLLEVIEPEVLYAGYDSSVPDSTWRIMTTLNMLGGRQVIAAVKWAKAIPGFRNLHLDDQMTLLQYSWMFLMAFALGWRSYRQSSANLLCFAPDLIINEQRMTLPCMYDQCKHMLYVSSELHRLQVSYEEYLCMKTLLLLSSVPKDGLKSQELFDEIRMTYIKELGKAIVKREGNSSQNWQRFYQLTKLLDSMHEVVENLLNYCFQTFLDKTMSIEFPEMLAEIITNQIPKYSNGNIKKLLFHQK

As to `CCN(CC)CCNC(=O)c1cc(Cl)c(N)cc1OC`, the result in assay [1], in assay [2], in assay [3], in assay [4] and in [6] was inactive. For the same molecule, the Potency entry in assay [5], in [7], in [8], in assay [9], in [10] and in [11] was “inactive” each time. Moreover, the Potency result in assay [12] is “inactive”.
Regarding `ClC1=C(Cl)C1(Cl)Cl`, the outcome in [1], in assay [2], in assay [3], in assay [4] and in [6] was inactive. For the same molecule, the Potency entry in assay [5], in [7], in assay [8], in [9], in assay [11] and in assay [12] was “inactive” throughout. Moreover, the Potency result in assay [13] was “inactive”.
Regarding `O=C(c1ccccc1)C1CCC1`, the call in assay [1], in assay [2], in assay [3], in assay [4] and in assay [6] was inactive. Also, the Potency result in assay [5], in [7], in assay [14], in [8], in assay [9] and in [11] was “inactive” throughout.
For the molecule `CCO[Si](C)(CCCOCC1CO1)OCC` (stereo unspecified), the molecule was classed as inactive in assay [1], in assay [2], in assay [4] and in assay [6]. Besides, the Potency entry in assay [5], in [7], in assay [14], in assay [15], in [8] and in assay [12] was “inactive” throughout. In assay [13], the Potency result was “inactive”. In addition, the Potency in assay [9] is 13.7 µM (active); in assay [10] it was 7.7 µM (active); in assay [11], 27.3 µM (active).
On to `CCN(Cc1cccc(S(=O)(=O)O)c1)c1ccc(C(=C2C=CC(=[N+](CC)Cc3cccc(S(=O)(=O)O)c3)C=C2)c2ccc(O)cc2S(=O)(=O)[O-])cc1`, for which the call in assay [1], in assay [2], in [4] and in [6] was inactive. Moreover, the Potency result in [5], in assay [7], in assay [14] and in [15] was “inactive” each time. The Potency in [9] is 10.5 µM (active); in assay [10], 9.32 µM (active); in assay [11] it was 11.7 µM (active).
Turning to `C=C(C)C(=O)OCCC(F)(F)C(F)(F)C(F)(F)C(F)(F)C(F)(F)C(F)(F)F`, the call in [1], in assay [2], in assay [3], in [4] and in assay [6] was inactive. Also, the Potency entry in assay [5], in assay [7], in assay [14], in [15], in [8] and in assay [9] was “inactive” in each case. The Potency result in assay [11], in assay [12] and in assay [13] was “inactive” each time.
As to `CC1=CC[C@@]23C[C@@H]1C(C)(C)[C@@H]2CC[C@H]3C`, the molecule was classed as inactive in [1], in [2], in assay [3], in assay [4] and in assay [6]. Further, the Potency entry in assay [5], in assay [7], in assay [14], in [15], in assay [8] and in assay [9] was “inactive” each time. Moreover, the Potency entry in assay [10], in assay [12] and in assay [13] was “inactive” in each case.
As to `CCCCCCCCCCCCCC(=O)OCC(O)CO` (stereo unspecified), the result in assay [1], in [2], in [3], in assay [4], in assay [6] and in assay [17] was inactive. Also, the Potency entry in [5], in assay [7], in [14], in assay [8], in [9] and in assay [12] was “inactive” in each case. Besides, the Potency entry in [16], in assay [18] and in [19] was “inactive” throughout. The Potency in [10] was 43.3 µM (active).
As for `COC(=O)C1=C(C)NC(C)=C(C(=O)OC(C)(C)CN(C)CCC(c2ccccc2)c2ccccc2)C1c1cccc([N+](=O)[O-])c1` (stereo unspecified), the molecule was called inactive in assay [1], in assay [2], in assay [3], in [4] and in [6]. Moreover, the Potency result in [5], in assay [7], in [14], in assay [12], in [18] and in [13] was “inactive” each time. Further, the Potency in assay [15] was 6.74 µM (active); in assay [9], 5.96 µM (active); in assay [10], 6.68 µM (active); in [11], 9.44 µM (active); in assay [16], 23.9 µM (active); in [19], 29.8 µM (active).
As to `O=[N+]([O-])C1(Br)COCOC1`, the outcome in [1], in assay [2], in [4] and in assay [6] was inactive. In addition, the Potency result in [5], in assay [7], in assay [8] and in assay [13] was “inactive” each time. Besides, the Potency in assay [9] was 12.2 µM (active); in assay [10], 21.7 µM (active); in assay [11], 21.7 µM (active).
Regarding `CC(O)Cn1cnc2c1c(=O)n(C)c(=O)n2C` (stereo unspecified), in assay [1], the fluorescence, % of fluorescein is -0.0718% [at 18.6 µM]. In addition, the activity change in assay [2] is -0.0176% [at 18.6 µM]. Moreover, the results for the fluorescence, % of fluorescent control in [3], in [5] and in assay [7] were 0.243% [at 18.6 µM], -0.0952% [at 18.6 µM] and 0.0234% [at 18.6 µM], respectively. Further, in assay [4], the fluorescence, % of Rose Bengal is -0.131% [at 18.6 µM]. Further, the fluorescence, % of fluorescein control in assay [6] is -0.0191% [at 18.6 µM]. Also, the Potency entry in assay [8], in assay [9], in assay [10] and in assay [13] was “inactive” in each case.
For `CC1=C2[C@@H]([C@H](C)CC[C@H]2/C=C(\C)C(=O)O)[C@H](O)C1`, the molecule was classed as inactive in assay [1], in [2], in assay [4] and in assay [6]. In addition, the Potency entry in assay [5], in [7], in assay [14], in assay [15], in assay [8] and in assay [9] was “inactive” in each case. The Potency entry in [10] and in [11] was “inactive” in each case.
As for `NC(=O)CCCCC(N)=O`, the molecule was called inactive in [1], in assay [2], in assay [3], in assay [4] and in assay [6]. In addition, the Potency result in assay [5], in assay [7], in assay [14], in assay [8], in assay [9] and in assay [10] was “inactive” in each case. Also, the Potency entry in assay [11], in [12] and in [13] was “inactive” each time.
`Oc1ccc2c(c1)Cc1ccccc1-2`: the molecule was called inactive in [1], in [2], in [3], in assay [4] and in assay [6]. Moreover, the Potency result in assay [5], in assay [7], in [8] and in [13] was “inactive” each time. Besides, the Potency in [15] is 19.5 µM (active).
Turning to `O=NN(CCCl)C(=O)NCCCl`, the call in assay [1], in [2], in [3], in assay [4], in assay [6] and in assay [17] was inactive. Besides, the Potency entry in assay [5], in [7], in assay [14], in [15], in [8] and in [9] was “inactive” each time. The Potency entry in assay [11], in assay [12], in [18], in [13] and in [19] was “inactive” in each case.
On to `CCOC(=O)c1ccc(NC(=O)CN2CCCCC2)cc1`, for which the molecule was called inactive in [1], in assay [2], in assay [4], in assay [6] and in assay [17]. The Potency result in [5], in assay [7], in [14], in assay [15], in assay [8] and in assay [12] was “inactive” each time. In addition, the Potency result in assay [16], in [18] and in assay [19] was “inactive” in each case. Moreover, in assay [9], the Potency is 11.9 µM (active).
